G9a inh = G9a (human) methyltransferase inhibition; Q96KQ7; G9a H3K9 monomethylation, AlphaScreen, 2 h; Potency, µM (doses to about 102 µM), without a hit: at the highest dose activity, negative = inhibition, actives largely listed as inhibitors; 350,000 tested, 8.8% active; further: on the % scale 0 is the no-effect control and ±100 the full control effect; nearly all actives have a fitted effect of over 75% in size
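Quantitative HTS format: methyltransferase activity on a biotin-tagged H3K9 peptide is measured by AlphaScreen, using a rabbit anti-monomethyl-H3K9 antibody with streptavidin donor and anti-IgG acceptor beads. Final levels are 20 nM enzyme, 500 nM peptide, 20 uM SAM; 2 h RT.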
BAZ2B block = blocks human BAZ2B; Q9UIF8; AlphaScreen BAZ2B-H3K14Ac peptide displacement; Potency, µM (top dose mostly 114 µM), for inactives: top-dose activity change, negative = inhibition, most hits filed as inhibitors; 360,000 tested, 4.4% active; further: on the % scale 0 is the no-effect control and ±100 the full control effect; nearly all actives have a fitted effect of over 60% in size
Target sequence (Q9UIF8 whole entry, looked up): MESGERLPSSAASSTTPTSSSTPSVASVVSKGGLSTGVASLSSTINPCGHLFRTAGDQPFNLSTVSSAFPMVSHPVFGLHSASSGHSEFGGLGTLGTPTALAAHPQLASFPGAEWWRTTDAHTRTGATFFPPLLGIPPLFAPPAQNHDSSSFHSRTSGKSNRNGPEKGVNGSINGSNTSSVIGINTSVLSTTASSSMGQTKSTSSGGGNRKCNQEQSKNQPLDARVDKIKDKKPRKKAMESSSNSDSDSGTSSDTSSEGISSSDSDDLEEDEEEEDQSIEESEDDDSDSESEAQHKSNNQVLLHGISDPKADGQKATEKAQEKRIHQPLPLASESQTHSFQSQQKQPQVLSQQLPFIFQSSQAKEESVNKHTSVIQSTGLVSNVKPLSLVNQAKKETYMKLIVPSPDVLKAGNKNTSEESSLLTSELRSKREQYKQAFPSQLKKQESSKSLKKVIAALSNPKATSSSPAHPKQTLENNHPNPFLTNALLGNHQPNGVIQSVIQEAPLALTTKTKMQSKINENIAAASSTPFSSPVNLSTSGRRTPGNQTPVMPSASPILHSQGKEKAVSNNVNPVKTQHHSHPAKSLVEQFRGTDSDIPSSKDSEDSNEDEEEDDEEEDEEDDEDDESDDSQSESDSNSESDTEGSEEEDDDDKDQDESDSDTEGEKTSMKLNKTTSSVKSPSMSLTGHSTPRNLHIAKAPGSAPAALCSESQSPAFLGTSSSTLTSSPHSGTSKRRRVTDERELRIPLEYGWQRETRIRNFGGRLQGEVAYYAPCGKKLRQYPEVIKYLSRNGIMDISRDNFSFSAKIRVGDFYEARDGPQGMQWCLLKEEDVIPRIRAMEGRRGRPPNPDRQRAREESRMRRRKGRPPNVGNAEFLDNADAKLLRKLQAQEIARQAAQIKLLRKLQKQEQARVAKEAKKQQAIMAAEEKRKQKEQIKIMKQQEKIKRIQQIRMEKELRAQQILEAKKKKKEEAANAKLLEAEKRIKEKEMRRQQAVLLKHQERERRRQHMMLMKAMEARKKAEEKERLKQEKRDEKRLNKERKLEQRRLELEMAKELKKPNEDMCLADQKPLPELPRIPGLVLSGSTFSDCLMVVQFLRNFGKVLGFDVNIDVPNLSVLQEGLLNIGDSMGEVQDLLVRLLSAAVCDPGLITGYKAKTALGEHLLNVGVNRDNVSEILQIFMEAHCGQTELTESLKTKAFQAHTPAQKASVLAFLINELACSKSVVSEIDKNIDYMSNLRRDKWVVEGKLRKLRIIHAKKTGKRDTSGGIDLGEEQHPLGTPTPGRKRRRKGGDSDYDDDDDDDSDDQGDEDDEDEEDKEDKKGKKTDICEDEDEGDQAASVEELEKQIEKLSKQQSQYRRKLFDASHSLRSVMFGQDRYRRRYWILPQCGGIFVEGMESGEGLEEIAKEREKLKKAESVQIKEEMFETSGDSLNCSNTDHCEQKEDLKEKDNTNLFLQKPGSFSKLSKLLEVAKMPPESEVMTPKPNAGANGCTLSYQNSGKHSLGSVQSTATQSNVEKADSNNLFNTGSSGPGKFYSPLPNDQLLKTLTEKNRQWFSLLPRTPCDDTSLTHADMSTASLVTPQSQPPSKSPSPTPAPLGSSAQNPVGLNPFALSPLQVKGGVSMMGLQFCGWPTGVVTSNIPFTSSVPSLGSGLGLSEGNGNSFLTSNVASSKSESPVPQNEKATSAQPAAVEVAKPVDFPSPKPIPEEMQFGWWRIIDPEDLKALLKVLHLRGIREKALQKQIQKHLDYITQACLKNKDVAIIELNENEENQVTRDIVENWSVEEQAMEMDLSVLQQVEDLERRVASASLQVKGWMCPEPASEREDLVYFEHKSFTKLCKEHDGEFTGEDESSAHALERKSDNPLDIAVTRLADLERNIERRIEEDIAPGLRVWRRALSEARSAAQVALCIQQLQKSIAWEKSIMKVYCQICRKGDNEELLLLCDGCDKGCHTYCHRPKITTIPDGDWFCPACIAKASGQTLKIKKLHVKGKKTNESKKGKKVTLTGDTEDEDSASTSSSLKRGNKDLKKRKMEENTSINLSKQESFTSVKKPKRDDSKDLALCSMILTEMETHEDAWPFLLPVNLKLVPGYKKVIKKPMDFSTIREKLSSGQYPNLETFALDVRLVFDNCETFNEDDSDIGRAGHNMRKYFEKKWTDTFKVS
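AlphaScreen displacement: compounds (up to 110uM) incubated 30 min at room temperature with a preformed 50 nM BAZ2B/50 nM biotinylated H3K14Ac peptide complex in PBS pH 7.4 with Tween-20. Donor and acceptor beads at 10 ug/mL final added, 20 min light-protected before reading.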
L3MBTL1 block = L3MBTL1 (human) inhibition; 230,000 tested, 0.66% active; Potency, µM (highest dose often 57.1 µM), for the others: at the highest dose activity, negative = inhibition, most hits filed as inhibitors; AlphaScreen L3MBTL1–H3K9me1 peptide binding; Q9Y468; further: on the % scale 0 is the no-effect control and ±100 the full control effect; nearly all actives have a fitted effect of over 60% in size
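AlphaScreen assay: L3MBTL1 (50 nM final) was preincubated 30 min at room temperature with biotinylated H3(1-15)K9me1 peptide (75 nM final), then 30 min with library compounds; streptavidin donor and nickel chelate acceptor beads (10 ug/mL final) added, 30 min dark.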
JMJD2A Tudor inh = JMJD2A Tudor domain (human) inhibition; AlphaScreen JMJD2A-Tudor / H3K4me3 peptide binding; Potency, µM (highest dose often 114 µM), for inactives: at the highest dose activity change, negative = inhibition, most hits filed as inhibitors; AID 504339; 390,000 tested, 4.4% active; O75164; further: on the % scale 0 is the no-effect control and ±100 the full control effect; nearly all actives have a fitted effect of over 50% in size
HP1b chromo inh = HP1-beta chromodomain-methylated histone interaction inhibition | P83916 | AlphaScreen HP1-beta / biotin-H3K9me3 peptide binding | Potency, µM (titrated, usually from 114 µM), for the others: at the highest dose activity change, negative = inhibition, most hits filed as inhibitors | 390,000 tested, 0.56% active | AID 540317; further: nearly all actives have a fitted effect of over 70% in size
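Compound inhibition of the preformed complex between 50 nM HP1-beta and 50 nM biotinylated H3K9me3 peptide was read by AlphaScreen. Buffer was PBS pH 7.4 with 0.01% Tween-20. Incubations ran 30 min at room temperature, with 10 ug/mL donor/acceptor beads.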
Active calls of the source: *; ? = inconclusive; . = no result given; ! = a repeat was not active; [ ] = dose if it differs, or a comment. Only some compounds are listed: those with a hit (about 11% of all), similar ones and a draw of the others. The call rests on the fitted dose curve; in most records, active means well fitted inhibition curve with a large enough effect; inconclusive means small, poorly fitted or top-dose-only effect; inactive means no such curve, though single readings can be large or run the other way. Potency means the concentration at half of the fitted maximal effect.

SMILES | G9a inh | BAZ2B block | L3MBTL1 block | JMJD2A Tudor inh | HP1b chromo inh
CCCNC(=S)N1CCN(Cc2ccc3c(c2)OCO3)CC1 | 20µM* | ? | 8% | 28µM* | ?
Nc1nc(CN2CCN(Cc3ccccc3)CC2)nc(Nc2ccc3c(c2)OCCO3)n1 | -13%[12.7 µM] | 20µM* | . | ? | 27%
Oc1ccc(Cl)cc1N=Cc1sc2ccccc2c1Cl | ? | -16% | . | ? | 23%
CCNC(=O)NC(=O)COC(=O)c1ccccc1SCC(=O)NC(=O)NCC | 45µM* | -2% | -9% | ? | ?
Cc1ccc(-c2nc(CNC(=O)c3ccco3)cs2)cc1 | 50µM* | -16% | . | -1% | 34%
CCOc1ccccc1CNC(=O)CN1C(=O)c2cccnc2Oc2ccc(C)cc21 | -2%[59 µM] | 11% | . | -21% | 56%
O=C(NC[C@@H]1CCCO1)c1cccc2c1C(=O)c1ccc(Cl)cc1S2(=O)=O | 6%[0.501 µM] | 6% | 9% | -27% | 21%
CCOc1ccc(CCNC(=O)c2cccc(-n3c(C)nc4cccnc43)c2)cc1 | -31%[59 µM] | -14% | . | 0% | 54%
Cn1c(=S)[nH]c2ccccc21 | 8.9µM* | -35% | . | 50µM* | -11%
CC(=O)Nc1ccc(NC2=C/C(=N/S(=O)(=O)c3cccs3)c3ccccc3C2=O)cc1 | 45µM* | 3.5µM* | ? | 50µM* | 50µM*
N#Cc1ccc(CN2CCCC3(CCN(C(=O)c4cnccn4)CC3)C2)cc1 | -1%[12.7 µM] | . | . | . | .
O=C(NCCc1ccccc1)c1ccc2c(c1)CCN2S(=O)(=O)c1ccc(Cl)cc1 | -27%[59 µM] | -2% | . | -9% | 16%
O=C(c1ccco1)n1nc(-c2ccccc2)nc1NCc1ccccc1Cl | 4%[59 µM] | -2% | . | 10% | 33%
N#Cc1c(-c2ccccc2)cc(-c2ccccc2)nc1SCC(=O)NCC(=O)O | 45µM* | -15% | 8% | -12% | -10%
Cc1cccc(OCC(O)CN2CC3(C)CC2CC(C)(C)C3)c1 (centres undefined) | 28µM* | ? | ? | 18µM* | -34%
COc1ccc(-c2csc(NC(=O)CS(=O)(=O)c3ccccc3)n2)cc1 | 45µM* | -10% | -4% | -27% | 4%
COc1cccc2c(SCC(=O)N/N=C/c3ccc(O)c(O)c3)cc(C)nc12 | 35µM* | ? | -28% | ? | -3%
O=C1NC(=S)NC1=Cc1ccc(O)cc1 | . | . | . | -19% | 34%
COc1ccc(C2=NN(C(=O)CCC(=O)O)C(c3ccc([N+](=O)[O-])cc3)C2)cc1 (centres undefined) | 40µM* | -2% | 10% | -12% | 13%
CCOC(=O)c1c(NC(=O)CSc2nnc(CNc3ccc(F)cc3)o2)sc(C(C)=O)c1C | 33%[2.33 µM] | 50µM* | . | -35% | 28%
COc1ccccc1/C=C\C=N\n1c(-c2ccc(Cl)cc2)n[nH]c1=S | 4.5µM* | -10% | -2% | -31% | -16%
Cc1c(C)n(C)c2ccc(C(=O)NCCCN3CCN(c4ccc(F)cc4)CC3)cc12 | 40µM* | 35µM* | . | 56µM* | ?
C#CC(C)(CC)NC(=O)Cn1nnc(-c2ccc(OCc3ccccc3F)cc2)n1 (centres undefined) | 1%[59 µM] | -14% | . | -5% | 35%
Cc1ccc(CNC(=O)CN2C(=O)CSc3ccc(S(=O)(=O)N(C)C)cc32)cc1 | -20%[59 µM] | -6% | . | -7% | 11%
Cc1nc2ccc(NC(=O)c3cccc(C(F)(F)F)c3)cc2o1 | -28%[59 µM] | 2% | 5% | -9% | 21%
SMILES | G9a inh | BAZ2B block | L3MBTL1 block | JMJD2A Tudor inh | HP1b chromo inh
COc1ccc(NS(=O)(=O)c2cc(C(=O)N3CCC3)ccc2C)cc1 | 14%[12.7 µM] | -28% | 0% | -31% | 25%
O=S(=O)(c1ccc2c(c1)CCCN2)N1CCCC1 | -11%[2.33 µM] | 2% | 1% | -12% | 25%
CC(C(=O)O)N1C(=O)/C(=C/c2cccn2C)SC1=S (centres undefined) | ? | -27% | -11% | -7% | ?
N#Cc1ccc(Oc2ccc(NC(=O)C3CC=CCC3C(=O)O)cc2)cc1 (centres undefined) | 12% | 2% | 2% | -13% | 34%
COc1cc(C2C(C(=O)c3ccc(C)o3)=C(O)C(=O)N2c2cc(C)on2)ccc1OCc1ccccc1 (centres undefined) | 45µM* | -1% | . | 4% | 23%
Cc1ccc(C(=O)OCC(=O)Nc2ccccc2)cc1NC(=O)c1ccco1 | 8%[59 µM] | . | 2% | 5% | 15%
Cc1ccnc(NS(=O)(=O)c2ccc(NC(=O)C(C)(C)Oc3ccc(Cl)cc3)cc2)n1 | ? | -4% | . | -13% | 28%
Cc1sc2ncn(CC(=O)N3CCN(c4cccc(Cl)c4)CC3)c(=O)c2c1S(=O)(=O)N1CCC(C)CC1 | -5%[59 µM] | -10% | . | -20% | 25%
CCOc1ccc(C(O)c2nccn2Cc2ccccc2)cc1 (centres undefined) | ? | -38% | -3% | -22% | 30%
COc1ccc(/C(C)=N/NC(=O)c2ccncc2)cc1[N+](=O)[O-] | -6% | -27% | 3% | 5% | 56%
C/C(=N\NC(=O)C1COc2ccccc2O1)c1ccccn1 (centres undefined) | 15%[59 µM] | 25µM* | ? | 50µM* | 31%
COc1ccc(OC)c(NC(=O)c2nnn(CC(=O)Nc3ccc(C(C)C)cc3)c2N)c1 | -36%[59 µM] | 5%[57.1 µM] | . | -20% | 20%
COc1ccc(N2CCN(C(=O)c3cc4c(-c5ccccc5F)nn(C)c4s3)CC2)cc1 | 11µM* | . | . | 11µM* | ?
CC(=O)OCC(NC(=O)C(C)NC(=O)OC(C)(C)C)C1OC(n2ccc(=O)[nH]c2=O)C(OC(C)=O)C1OC(C)=O (centres undefined) | . | . | . | -10% | 43%
Cc1ccc(-c2cc(C(=O)N/N=C/c3ccc([N+](=O)[O-])o3)c3ccccc3n2)o1 | 45µM* | -37% | . | -35% | 10%
COc1ccc(CNC(=O)C2CCN(S(=O)(=O)Cc3ccccc3)CC2)cc1 | -18%[59 µM] | ? | . | -12% | 47%
CC(c1ccccc1)N1CC(C(=O)N2CCCC(C(N)=O)C2)CC1=O (centres undefined) | 4%[12.7 µM] | -2% | 6% | 0% | 37%
CCOC(=O)Cc1csc(NC(=O)CCSc2ccccc2)n1 | 50µM* | -16% | 1% | -5% | 34%
COCCN1C(=O)c2oc3ccccc3c(=O)c2C1c1ccc(O)c(OC)c1 (centres undefined) | ? | -7% | ? | -11% | 34%
COc1ccccc1N1CCN(CCCNc2cc(=O)n(C)c(=O)n2C)CC1 | 22µM*! | -7% | . | . | .
COc1ccccc1NS(=O)(=O)c1ccc(O)c(C(=O)OCc2cccc([N+](=O)[O-])c2)c1 | -7% | . | -11% | -24% | 8%
COc1ccccc1N1CCN(CCCOc2ccc(F)cc2)CC1 | 8.9µM* | ? | . | 2.2µM* | ?
CCn1c(=S)[nH]c2nc3c(cc2c1=O)CCCC3 | 22% | -2%[57.1 µM] | 3% | -4% | 43%
O=C(Nc1ccccc1C(=O)N1CCCC1)c1ccc(Cl)c([N+](=O)[O-])c1 | . | -18% | 31% | -1% | 14%

Assay outcomes: PubChem BioAssay, National Center for Advancing Translational Sciences (NCATS)
